Experimental data taken from PubChem BioAssay (EPA / NIEHS).
Where “and” joins values, the source holds several entries; their conditions need not be identical. Identical values can stand only once. Inconclusive results are not listed. The source holds several records for some structures; these can differ, active in one and inactive in another. Calls of active or inactive are those of the source. Rule for the calls: active = hit-call score of the fitted dose curve at least 0.9, where 1 is the maximum; inconclusive = response in the unintended direction; inactive = score below 0.9.

Legend:
[1] = biological target: human Constitutive Androstane Receptor (CAR), NR1I3 (gene 9970) (UniProt Q14994); test: NVS_NR_hCAR_Antagonist: NovaScreen (NVS) Nuclear Receptor Binding Assay for human Constitutive Androstane Receptor Antagonism (CAR) (AID 2283344)
Method in brief: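 Single 25 uM duplicate primary screen, with concentration-series follow-up on actives. Cell-free binding format run in antagonist mode, TR-FRET signal taken 1 h post-dose; activity is signal loss relative to DMSO.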

[2] = biological target: rat Mineralocorticoid Receptor (MR), Nr3c2 (gene 25672) (UniProt P22199); test: NVS_NR_rMR: NovaScreen (NVS) Nuclear Receptor Binding Assay for rat Mineralocorticoid Receptor (MR) (AID 2283355)
Method in brief: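 Single-concentration duplicate screen (25 uM) of radioligand binding in adrenalectomized rat brain supernatant; scintillation detection 24 h after dosing. Positive and negative controls ran on each plate, and confirmed actives went to concentration-response.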

[3] = biological target: guinea pig Sigma Receptor, Non-selective Binding, SIGMAR1 (gene 100135589) (UniProt Q60492); test: NVS_OR_gSIGMA_NonSelective: NovaScreen (NVS) Nuclear Receptor Binding Assay for guinea pig Sigma Receptor, Non-selective Binding (AID 2283367)
Method in brief: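 Test chemicals were screened in duplicate at 25 uM, then in concentration series if active, against radioligand binding to guinea pig brain membranes; filtration and scintillation counting at 1 h measured remaining bound ligand.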

PGR (gene 5241) = PGR (gene 5241) (UniProt P06401); test: NVS_NR_hPR: NovaScreen (NVS) Nuclear Receptor Binding Assay for human Progestron Receptor (PR) (AID 2283360)
Method in brief: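 Competitive displacement of a labelled radioligand from T47D-derived receptor protein is measured in a cell-free format. Initial testing uses 25 uM in duplicate, with positive and negative controls on every plate.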

[4] = biological target: Retinoic acid receptor alpha (Homo sapiens) (UniProt P10276); test: NVS_NR_hRAR_Antagonist: NovaScreen (NVS) Nuclear Receptor Binding Assay for human Retinoic Acid Alpha Receptor Antagonism (RAR) (AID 2283358)
Method in brief: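 Chemicals were first tested in duplicate at 25 uM, then actives in concentration series, in a cell-free TR-FRET antagonist binding format. Measurements were taken 2 hours after dosing and loss of signal was evaluated against DMSO controls.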

[5] = biological target: Estrogen receptor (Homo sapiens) (UniProt P03372); test: NVS_NR_hER: NovaScreen (NVS) Nuclear Receptor Binding Assay for human Estrogen Receptor (ER) (AID 2283348)
Method in brief: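 Radiodetection of ligand displacement in a lysate-based, cell-free format using MCF7 extracts, read at 18 hours. Duplicate 25 uM primary testing, then concentration series for actives.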

[6] = biological target: Estrogen receptor (Homo sapiens) (UniProt P03372); test: OT_ER_ERaERa_1440: Odyssey Thera (OT) 24-hour HEK293T Protein-Complementation Assay for Estrogen Receptor-alpha/-alpha Homodimer (AID 2283349);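 note: hits raise fluorescence above DMSO for agonists and antagonists alike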
Method in brief: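 Stably transfected HEK293T; ERα LBD homodimer PCA. 24 h dosing, fluorescence intensity read, gain-of-signal vs DMSO.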

[7] = biological target: Estrogen receptor (Homo sapiens) (UniProt P03372); test: OT_ER_ERaERa_0480: Odyssey Thera (OT) 8-hour HEK293T Protein-Complementation Assay for Estrogen Receptor-alpha/-alpha Homodimer (AID 2283351);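 note: rise in fluorescence from reassembled reporter fragments on ERα LBD homodimer in nucleus or whole cell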
Method in brief: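 HEK293T cells stably expressing a PCA pair of ER alpha LBD (residues 310-547) were dosed for 8 hours. The gain in fluorescence intensity, nuclear for agonists and whole-cell for antagonists, was measured by laser scanning cytometry against DMSO vehicle.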

[8] = biological target: T1, Estrogen receptor (Homo sapiens) + Estrogen receptor beta (Homo sapiens) (UniProt P03372+Q92731); test: OT_ER_ERaERb_0480: Odyssey Thera (OT) 8-hour HEK293T Protein-Complementation Assay for Estrogen Receptor-alpha/-beta Heterodimer (AID 2283352)
Method in brief: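 Increase in mean fluorescence intensity, measured by laser scanning plate cytometry, reported ER-alpha/ER-beta LBD complementation in HEK293T cells after 8 h chemical exposure. DMSO served as baseline; basal signal is low, punctate and cytoplasmic.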

[9] = biological target: T1, Estrogen receptor (Homo sapiens) + Estrogen receptor beta (Homo sapiens); test: OT_ER_ERaERb_1440: Odyssey Thera (OT) 24-hour HEK293T Protein-Complementation Assay for Estrogen Receptor-alpha/-beta Homodimer (AID 2283356);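 note: heteromer of ER alpha and ER beta binding domains; hits raise reporter fluorescence and both agonists and antagonists give an increase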
Method in brief: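 Heterodimerisation of ERα (aa 310-547) and ERβ (aa 263-489) ligand binding domains was tracked as fluorescence gain in stably transfected HEK293T cells following 24 h dosing, normalised to DMSO controls.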

[10] = biological target: Estrogen receptor beta (Homo sapiens) (UniProt Q92731); test: OT_ER_ERbERb_0480: Odyssey Thera (OT) 8-hour HEK293T Protein-Complementation Assay for Estrogen Receptor-beta/-beta Homodimer (AID 2283357);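 note: active means signal gain over DMSO baseline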
Method in brief: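 Fluorescence gain from complemented reporter fragments on ER-beta LBD homodimer in HEK293T was quantified against DMSO controls after 8 h treatment, fixation in 4% formaldehyde and Draq5 staining.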

[11] = biological target: Nuclear receptor subfamily 1 group I member 2 (Homo sapiens) (UniProt O75469); test: NVS_NR_hPXR: NovaScreen (NVS) Nuclear Receptor Binding Assay for human Pregnane X Receptor (PXR) (AID 2283365);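 note: a drop in FRET signal versus DMSO baseline means the compound binds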
Method in brief: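 Binding was measured by time-resolved fluorescence resonance energy transfer after a 2 h exposure of extracted human PXR protein without cells. Compounds were first tested at 25 uM in duplicate, with concentration series for actives; DMSO defined baseline.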

[12] = biological target: chimpanzee Androgen Receptor (AR), AR (gene 747460) (UniProt O97775); test: NVS_NR_cAR: NovaScreen (NVS) Nuclear Receptor Binding Assay for chimpanzee Androgen Receptor (AR) (AID 2283346);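 note: radioligand displacement from AR measured by scintillation counting in a cell-free assay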
Method in brief: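 Cell-free radioligand displacement using receptor protein extracted from Sf9/Sf21 cells; bound radioligand measured by scintillation counting 72 hours after chemical dosing. Loss of signal versus DMSO baseline indicates binding; primary screen single-concentration in duplicate at 25 uM, actives followed in concentration series.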

[13] = biological target: Retinoic acid receptor alpha (Homo sapiens) (UniProt P10276); test: NVS_NR_hRARa_Agonist: NovaScreen (NVS) Nuclear Receptor Binding Assay for human Retinoic Acid Alpha Receptor Agonism (RAR) (AID 2283361)
Method in brief: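 Compounds screened at 25 uM, duplicate, then in concentration series if active. Detection: TR-FRET gain of signal versus DMSO after 2 h with cell-free extracted RARα.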

[14] = biological target: Glucocorticoid receptor (Homo sapiens) (UniProt P04150); test: NVS_NR_hGR: NovaScreen (NVS) Nuclear Receptor Binding Assay for human Glucocorticoid Receptor (GR) (AID 2283363);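 for AC50: activity is loss of specific radioligand binding signal relative to DMSO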
Method in brief: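 Single-readout cell-free binding: radioligand plus extracted receptor, 16-hour dosing, filter radiodetection; 25 uM duplicate primary, concentration series secondary.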

Sequence of Estrogen receptor (Homo sapiens) (P03372 whole entry, looked up, the tested form may be a part): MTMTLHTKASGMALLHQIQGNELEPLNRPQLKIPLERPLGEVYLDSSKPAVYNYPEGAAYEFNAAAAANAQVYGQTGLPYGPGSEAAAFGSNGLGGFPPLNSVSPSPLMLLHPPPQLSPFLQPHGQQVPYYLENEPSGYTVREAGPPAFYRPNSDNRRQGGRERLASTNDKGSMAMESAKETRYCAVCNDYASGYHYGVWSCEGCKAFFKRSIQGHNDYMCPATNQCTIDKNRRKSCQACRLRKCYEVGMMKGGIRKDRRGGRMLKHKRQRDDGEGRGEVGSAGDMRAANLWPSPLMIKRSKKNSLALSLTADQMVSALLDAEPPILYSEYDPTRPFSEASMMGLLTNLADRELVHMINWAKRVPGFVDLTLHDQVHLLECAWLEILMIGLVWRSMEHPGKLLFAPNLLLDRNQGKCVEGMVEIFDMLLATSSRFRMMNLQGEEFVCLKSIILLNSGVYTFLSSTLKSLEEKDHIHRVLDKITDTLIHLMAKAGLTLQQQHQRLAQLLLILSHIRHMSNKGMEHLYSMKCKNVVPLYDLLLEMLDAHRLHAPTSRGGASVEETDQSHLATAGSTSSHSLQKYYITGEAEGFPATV
T1 sequence (P03372 whole entry, looked up, the tested form may be a part): as above
T1 sequence (Q92731 whole entry, looked up, the tested form may be a part): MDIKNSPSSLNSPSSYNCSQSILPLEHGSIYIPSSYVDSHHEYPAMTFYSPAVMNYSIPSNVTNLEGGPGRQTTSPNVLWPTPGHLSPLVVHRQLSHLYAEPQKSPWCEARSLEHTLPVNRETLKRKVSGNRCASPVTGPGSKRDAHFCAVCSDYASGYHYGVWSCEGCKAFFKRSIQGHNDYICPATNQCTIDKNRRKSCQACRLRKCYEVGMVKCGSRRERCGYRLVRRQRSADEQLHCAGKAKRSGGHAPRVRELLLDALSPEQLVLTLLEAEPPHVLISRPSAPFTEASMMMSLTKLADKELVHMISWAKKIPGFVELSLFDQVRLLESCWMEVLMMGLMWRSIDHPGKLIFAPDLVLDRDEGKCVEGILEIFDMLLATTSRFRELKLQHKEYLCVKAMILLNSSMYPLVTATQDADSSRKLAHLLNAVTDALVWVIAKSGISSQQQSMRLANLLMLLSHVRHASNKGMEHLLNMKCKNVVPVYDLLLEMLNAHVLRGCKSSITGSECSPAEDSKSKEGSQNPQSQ
Sequence of Retinoic acid receptor alpha (Homo sapiens) (P10276 whole entry, looked up): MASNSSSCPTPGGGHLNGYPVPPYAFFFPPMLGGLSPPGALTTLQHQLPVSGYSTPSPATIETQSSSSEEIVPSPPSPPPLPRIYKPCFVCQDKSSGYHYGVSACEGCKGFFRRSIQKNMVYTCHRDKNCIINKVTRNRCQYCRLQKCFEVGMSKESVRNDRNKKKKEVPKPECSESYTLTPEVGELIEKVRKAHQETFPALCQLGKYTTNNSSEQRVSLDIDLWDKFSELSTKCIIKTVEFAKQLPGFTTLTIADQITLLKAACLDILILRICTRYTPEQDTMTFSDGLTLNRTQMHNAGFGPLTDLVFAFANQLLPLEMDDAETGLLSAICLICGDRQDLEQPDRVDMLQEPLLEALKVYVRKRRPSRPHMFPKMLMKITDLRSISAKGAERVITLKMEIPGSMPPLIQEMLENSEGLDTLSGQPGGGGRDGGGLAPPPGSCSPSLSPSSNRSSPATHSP
Sequence of chimpanzee Androgen Receptor (AR), AR (gene 747460) (O97775 whole entry, looked up): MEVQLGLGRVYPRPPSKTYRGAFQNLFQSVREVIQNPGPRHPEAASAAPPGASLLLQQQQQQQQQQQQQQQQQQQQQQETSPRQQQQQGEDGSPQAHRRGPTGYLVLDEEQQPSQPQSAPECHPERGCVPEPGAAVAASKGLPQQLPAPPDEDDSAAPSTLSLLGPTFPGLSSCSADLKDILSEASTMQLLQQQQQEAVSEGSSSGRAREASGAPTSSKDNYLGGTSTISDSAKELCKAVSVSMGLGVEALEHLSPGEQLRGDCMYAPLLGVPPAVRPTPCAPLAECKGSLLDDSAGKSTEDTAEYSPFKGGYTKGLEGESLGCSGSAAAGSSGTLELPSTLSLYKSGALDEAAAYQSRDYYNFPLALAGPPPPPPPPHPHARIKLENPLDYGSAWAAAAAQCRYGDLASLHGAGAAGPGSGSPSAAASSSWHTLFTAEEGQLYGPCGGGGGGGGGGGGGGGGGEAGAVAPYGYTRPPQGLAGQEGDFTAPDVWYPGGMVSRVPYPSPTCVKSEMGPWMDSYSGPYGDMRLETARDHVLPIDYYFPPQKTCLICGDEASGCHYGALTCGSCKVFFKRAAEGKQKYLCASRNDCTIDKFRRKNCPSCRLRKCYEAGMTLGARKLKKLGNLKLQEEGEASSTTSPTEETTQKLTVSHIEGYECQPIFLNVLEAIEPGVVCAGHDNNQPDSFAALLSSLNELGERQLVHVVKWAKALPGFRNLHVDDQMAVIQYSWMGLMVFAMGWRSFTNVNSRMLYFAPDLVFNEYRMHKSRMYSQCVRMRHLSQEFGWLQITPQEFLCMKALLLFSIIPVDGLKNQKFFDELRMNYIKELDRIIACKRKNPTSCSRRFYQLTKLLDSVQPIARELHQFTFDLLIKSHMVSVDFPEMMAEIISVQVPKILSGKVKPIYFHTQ
Sequence of Estrogen receptor beta (Homo sapiens) (Q92731 whole entry, looked up, the tested form may be a part): as the sequence (Q92731 whole entry, looked up, the tested form may be a part) above
Sequence of Nuclear receptor subfamily 1 group I member 2 (Homo sapiens) (O75469 whole entry, looked up): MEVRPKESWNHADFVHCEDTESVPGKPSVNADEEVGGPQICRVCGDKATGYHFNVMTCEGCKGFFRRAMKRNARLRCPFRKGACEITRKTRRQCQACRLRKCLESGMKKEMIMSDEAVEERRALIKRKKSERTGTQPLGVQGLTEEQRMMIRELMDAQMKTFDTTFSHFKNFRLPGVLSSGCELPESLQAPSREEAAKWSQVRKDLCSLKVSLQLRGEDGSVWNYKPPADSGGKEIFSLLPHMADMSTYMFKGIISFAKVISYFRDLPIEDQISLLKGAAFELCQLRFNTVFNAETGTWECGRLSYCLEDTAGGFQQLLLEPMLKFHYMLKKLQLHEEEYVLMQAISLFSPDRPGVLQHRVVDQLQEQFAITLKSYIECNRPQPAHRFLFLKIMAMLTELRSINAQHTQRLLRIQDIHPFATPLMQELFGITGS
Sequence of Glucocorticoid receptor (Homo sapiens) (P04150 whole entry, looked up): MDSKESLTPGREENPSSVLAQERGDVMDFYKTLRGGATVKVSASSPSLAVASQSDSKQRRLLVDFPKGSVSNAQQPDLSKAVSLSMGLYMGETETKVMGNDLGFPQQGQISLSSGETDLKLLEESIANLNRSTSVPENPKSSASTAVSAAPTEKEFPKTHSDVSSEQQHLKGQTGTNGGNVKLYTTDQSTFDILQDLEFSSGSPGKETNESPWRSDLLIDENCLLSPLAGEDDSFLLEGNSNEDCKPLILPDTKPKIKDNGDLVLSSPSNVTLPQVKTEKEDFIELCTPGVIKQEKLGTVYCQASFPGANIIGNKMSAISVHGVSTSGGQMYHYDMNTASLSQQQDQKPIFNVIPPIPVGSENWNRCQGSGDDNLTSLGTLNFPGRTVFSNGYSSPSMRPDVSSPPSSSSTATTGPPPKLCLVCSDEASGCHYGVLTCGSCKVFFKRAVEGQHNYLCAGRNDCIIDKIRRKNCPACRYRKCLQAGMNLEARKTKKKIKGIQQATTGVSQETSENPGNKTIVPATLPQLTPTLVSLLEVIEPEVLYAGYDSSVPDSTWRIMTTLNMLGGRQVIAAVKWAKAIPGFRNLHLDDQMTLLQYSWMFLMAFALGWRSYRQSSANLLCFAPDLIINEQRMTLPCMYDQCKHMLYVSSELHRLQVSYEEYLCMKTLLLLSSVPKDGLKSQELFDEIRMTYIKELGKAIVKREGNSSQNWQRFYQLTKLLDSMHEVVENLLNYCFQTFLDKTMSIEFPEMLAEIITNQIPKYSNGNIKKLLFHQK
Sequence of guinea pig Sigma Receptor, Non-selective Binding, SIGMAR1 (gene 100135589) (Q60492 whole entry, looked up): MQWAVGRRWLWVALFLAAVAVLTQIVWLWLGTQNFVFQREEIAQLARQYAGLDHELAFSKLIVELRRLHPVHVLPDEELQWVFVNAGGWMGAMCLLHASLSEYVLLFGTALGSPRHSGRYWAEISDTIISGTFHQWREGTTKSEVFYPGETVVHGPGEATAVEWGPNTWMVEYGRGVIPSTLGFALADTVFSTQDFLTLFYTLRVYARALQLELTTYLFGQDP
Sequence of human Constitutive Androstane Receptor (CAR), NR1I3 (gene 9970) (Q14994 whole entry, looked up): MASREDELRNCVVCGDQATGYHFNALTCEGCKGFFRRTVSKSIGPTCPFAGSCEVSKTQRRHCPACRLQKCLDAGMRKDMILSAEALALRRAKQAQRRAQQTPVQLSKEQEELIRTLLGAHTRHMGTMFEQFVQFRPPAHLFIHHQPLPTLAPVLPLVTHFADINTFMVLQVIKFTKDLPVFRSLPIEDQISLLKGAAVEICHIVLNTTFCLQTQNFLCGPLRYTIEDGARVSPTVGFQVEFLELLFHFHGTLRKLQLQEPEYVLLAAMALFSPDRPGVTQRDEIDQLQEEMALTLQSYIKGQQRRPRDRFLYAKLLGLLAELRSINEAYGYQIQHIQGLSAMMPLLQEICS

SMILES: C[C@]12CC[C@@H]3c4ccc(O)cc4CC[C@H]3[C@@H]1CC[C@@H]2O
- outcome [1]: inactive
- AC50 [2]: 4.96 µM (active)

SMILES: O=C(c1ccc(OCCN2CCCCC2)cc1)c1c(-c2ccc(O)cc2)sc2cc(O)ccc12
- AC50 [1]: 38.5 µM (active)
- AC50 [3]: 4.67 µM (active)

SMILES: C#C[C@]1(O)CC[C@H]2[C@@H]3CCc4cc(O)ccc4[C@H]3CC[C@@]21C
- AC50 [2]: 3.63 µM (active)
- AC50 (PGR (gene 5241)): 0.221 µM (active)

SMILES: CCCCCCCCOC(=O)c1ccc(O)cc1
- outcome [4]: inactive

SMILES: CCCCCCCCCCCCOCCOS(=O)(=O)O
- AC50 [4]: 16.2 µM (active)

SMILES: CCCCC/C=C\C=C\C(=O)OCC
- AC50 [5]: 42.7 µM (active)
- outcome [6]: inactive
- outcome [7]: inactive
- outcome [8]: inactive
- outcome [9]: inactive
- outcome [10]: inactive
- AC50 [11]: 9.24 µM (active)

SMILES: CCCCCC1C(=O)CCC1CC(=O)OC (stereo not given)
- AC50 [12]: 17.7 µM (active)
- outcome [6]: inactive
- outcome [7]: inactive

SMILES: Cc1cccc(C)c1
- outcome [6]: inactive
- outcome [7]: inactive

SMILES: CC/C(=C(\c1ccccc1)c1ccc(OCCN(C)C)cc1)c1ccccc1
- AC50 [12]: 19.4 µM (active)
- outcome [12]: inactive
- outcome [4]: inactive
- outcome [13]: inactive
- AC50 [14]: 3.08 µM (active) and 6.38 µM (active)
- outcome [14]: inactive
- outcome [11]: inactive
- AC50 [3]: 0.491 µM (active)

SMILES: CCCCCCCCOC(C)=O
- outcome [6]: inactive
- outcome [7]: inactive

SMILES: CC(C)CCCC(C)(C)O
- outcome [12]: inactive
- outcome [6]: inactive
- outcome [9]: inactive

SMILES: CC(O)CNCC(C)O (stereo not given)
- AC50 [6]: 18 µM (active)
- outcome [7]: inactive

SMILES: c1coc(CNc2ncnc3nc[nH]c23)c1
- outcome [6]: inactive

SMILES: CCCc1ccc(O)cc1
- outcome [12]: inactive
- outcome [5]: inactive
- outcome [6]: inactive
- AC50 [8]: 45.2 µM (active)
- AC50 [9]: 43 µM (active)
- AC50 [10]: 33.4 µM (active)

SMILES: c1ccc(OCCOc2ccccc2)cc1
- outcome [5]: inactive
- outcome [6]: inactive
- outcome [7]: inactive
- outcome [8]: inactive
- outcome [9]: inactive
- outcome [10]: inactive

SMILES: OC[C@@H](O)[C@H](O)[C@@H](O)[C@@H](O)CO
- outcome [12]: inactive
- outcome [6]: inactive
- outcome [7]: inactive

SMILES: O=C(O)c1ccccc1O
- outcome [6]: inactive

SMILES: CCCCCCCCCCO[C@@H]1O[C@H](CO)[C@@H](O)[C@H](O)[C@H]1O
- outcome [12]: inactive
- outcome [6]: inactive
- outcome [7]: inactive
- outcome [9]: inactive
- outcome [10]: inactive

SMILES: CCc1cccc(O)c1
- outcome [5]: inactive
- outcome [6]: inactive
- outcome [8]: inactive
- outcome [9]: inactive
- outcome [10]: inactive

SMILES: C=C(C)C(N)=O
- outcome [6]: inactive

SMILES: CN1CCc2cccc3c2[C@H]1Cc1ccc(O)c(O)c1-3
- AC50 [5]: 0.02 µM (active)
- outcome [6]: inactive
- outcome [7]: inactive
- AC50 [9]: 4.59 µM (active)
- outcome [10]: inactive
- outcome [14]: inactive
- AC50 [11]: 0.26 µM (active)

SMILES: CC12CCC(C1)C(C)(C)C2O (stereo not given)
- outcome [5]: inactive
- outcome [6]: inactive
- outcome [8]: inactive
- outcome [9]: inactive
- outcome [10]: inactive

SMILES: CN(C)c1ccc(C=O)cc1
- outcome [5]: inactive

SMILES: COc1ccc(OC)cc1
- outcome [6]: inactive

SMILES: C=C(C)C(=O)OCCC(C)OC(=O)C(=C)C (stereo not given)
- outcome [6]: inactive
- outcome [7]: inactive

SMILES: NNC(=O)OCc1ccccc1
- outcome [5]: inactive
